Screens (PubChem)
Shown is part of a subset that was picked to be rich in hits.
Methyltransferases: Primary Screen for Target Class Profiling of Small Molecule Inhibitors of Methyltransferases; calls only at 40 µM; purified enzyme, MTase-Glo SAH luminescence; stronger effect = lower value; 25,000 compounds, 3.9% hits; call rule not given here
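Each enzyme was reacted with SAM and its substrate, with compounds tested once at 40 uM; SAH formed was read by MTase-Glo luminescence.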
Active calls of the source: *; i = inactive; + = active, no number; ! = a repeat was not active. On the % scale 0 is the no-effect control and ±100 the full control effect.

SMILES	Methyltransferases
CC1CCN(C(=O)CCc2nnc3n(Cc4ccc(Cl)cc4)c(=O)c4ccccc4n23)CC1	i
CC1(C(=O)NC2CCCCCCC2)Cn2c(ccc2-c2ccccc2)C(=O)N1CC1CCCO1 (stereo unspecified)	i
CC1(C)CCC2(C(=O)OC3OC(COC4OC(CO)C(O)C(O)C4O)C(O)C(O)C3O)CCC3(C)C(=CCC4C5(C)CCC(OC6OCC(O)C(O)C6O)C(C)(C)C5CCC43C)C2C1O (stereo unspecified)	i
CNC(=O)c1c(F)cccc1Nc1nc(Nc2cc3c(cc2OC)CCN3C(=O)CN(C)C)nc2[nH]ccc12	i
C[C@@H](Oc1cc(-n2cnc3ccc(OC4CCN(C)CC4)cc32)sc1C(N)=O)c1ccccc1C(F)(F)F	+
CCOc1ccc(N2C(=O)c3c(C(=O)OC)ncn3CC2(C)C(=O)NCCCOC(C)C)cc1 (stereo unspecified)	i
N.N.O=C(O)C1(C(=O)O)CCC1.[Pt+2]	+
COc1ccc(OC)c(CN2CCC3(CC2)Nc2ccccc2NC3=O)c1	i
CCCn1c(=O)c2ccc(Cl)cc2n2c(=O)n(CC(=O)Nc3ccccc3F)nc12	i
CCC(NC(C)C)C(O)c1ccc(O)c(O)c1 (stereo unspecified)	i
c1nc(NCC2CCOC2)c2cc(-c3ccc4c(c3)OCO4)ccc2n1 (stereo unspecified)	+
O=C(CCc1nnc2n(CCc3ccccc3)c(=O)c3ccccc3n12)NC1CCN(Cc2ccccc2)CC1	i
Cc1cc(NC(=O)N2CCn3cccc3C2C(C)C)ccc1Br (stereo unspecified)	i
CCc1csc(CNc2cc(C3CC(O)C3)nc(N)n2)n1 (stereo unspecified)	i
O=C1NC(=O)C(c2ccccc2[N+](=O)[O-])=C1Nc1ccc(O)c(Cl)c1	+
CCN1CCN(Cc2cc3ccc(C)cc3nc2-c2ccc(OC)c(OC)c2)CC1	i
COc1ccccc1Oc1ncccc1CNCc1c(F)cccc1Cl	i
CCN1C(=O)c2cc(C(=O)Nc3cccc(Cl)c3)nn2CC1(C)C(=O)NC1CCCC1 (stereo unspecified)	i
O=C(CCc1nnn2c1CN(Cc1cn[nH]c1-c1ccc(F)cc1)CC2)N1CCCC1	i
CCCn1c(=O)c2ccccc2n2c(SCc3ccc(F)cc3)nnc12	i
COc1cccc(CN2C(=O)c3ccc(-c4ccco4)n3CC2(C)C(=O)NC2CCCCC2C)c1 (stereo unspecified)	i
Cc1ccc(Cn2c(=O)c3ccccc3n3c(=O)n(CC(=O)NC4CCCCC4)nc23)cc1	i
CN(Cc1ccc(C(=O)O)cc1)c1ccc(OCc2c(-c3c(Cl)cccc3Cl)noc2C2CC2)nc1C(F)(F)F	+
C[C@](N)(Cc1ccc(O)cc1)C(=O)O	i
Cc1ccc(NC(=O)Cn2nc3n(CCC(C)C)c(=O)c4ccc(C(=O)NC(C)C)cc4n3c2=O)cc1C	i
SMILES	Methyltransferases
CCOc1ccc(CN2C(=O)c3cc4sccc4n3CC2(C)C(=O)NC2CCCCCCC2)cc1 (stereo unspecified)	i
CCOC(=O)c1cc2n(n1)CC(C)(C(=O)NCc1ccc(C)cc1)N(c1cccc(CC)c1)C2=O (stereo unspecified)	i
O=C(NCCc1ccco1)c1cc2n(n1)CCCN(Cc1ccc(Cl)cc1)C2=O	i
O=C(NCc1ccc2c(c1)OCO2)c1ccc2c(=O)nc3c(-c4ccccc4F)n[nH]n3c2c1	i
Cc1ccc(C(N)=O)cc1-c1cc(NCc2cccnc2)nc2[nH]ccc12	i
CCOc1ccccc1CN1C(=O)c2cc3sccc3n2CC1(C)C(=O)NC1CCCC(C)C1C (stereo unspecified)	i
CCOc1ccc(CCN2C(=O)c3cc(C(=O)OC)nn3CC2(C)C(=O)NC2CCCC2)cc1 (stereo unspecified)	i
COc1ccccc1CNC(=O)C1(C)Cn2c(cc3ccccc32)C(=O)N1CCC1=CCCCC1 (stereo unspecified)	i
Cc1cccc(CNC(=O)C2(C)Cn3cnc(C(=O)N(C)Cc4ccccc4)c3C(=O)N2C2CC2)c1 (stereo unspecified)	i
COc1cc2ncnc(Nc3ccc(F)c(Cl)c3)c2cc1OCCCN1CCOCC1	+
Cn1cc(-c2cnc3ccc4ccc(CS(=O)(=O)NCc5ccccn5)cc4c(=O)c3c2)cn1	+
CC(C)CCC1(O)C(=O)C(C)(C)C(O[C@@H]2O[C@H](CO)[C@@H](O)[C@H](O)[C@H]2O)C(C)(C)C1O (stereo partly specified)	+
CC1CCCCN1CCNC(=O)CCc1nnc2n(Cc3ccc(F)cc3)c(=O)c3ccccc3n12 (stereo unspecified)	+
NC(N)=NC(=O)c1nc(Cl)c(N2CCCCCC2)nc1N	i
COc1ccc(CCNC(=O)CCc2nnc3n(CCc4ccccc4)c(=O)c4ccccc4n23)cc1OC	i
